Consider ten compounds from PubChem BioAssay (Tox21).

The nature of assay [1]: qHTS assay to identify small molecule agonists of the AP-1 signaling pathway - cell viability counter screen (AID 1159525; calls by dose curve; note: nearly all actives have a fitted effect of over 55% in size). The procedure, abridged: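 ME-180 AP-1-bla, 2500 cells/well, Opti-MEM + 0.5% dialyzed FBS; overnight 37 °C; cpd 15-pt titration, 5 h 37 °C; CellTiter-Glo 30 min RT; luminescence read; normalised to TOAB and DMSO controls.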
In general terms: In qHTS, concentration-response curves come from the screen itself.

Assay [2] is described as follows: qHTS assay to identify small molecule agonists of the AP-1 signaling pathway (AID 1159526; calls by dose curve; note: potency is the fitted concentration of half-maximal effect).
The nature of assay [3]: qHTS assay to identify small molecule agonists of the RXR signaling pathway - cell viability counter screen (AID 1159529). For activity change, negative = cytotoxicity: series mostly up to about 77 µM; % is set by controls: 0 for no effect and ±100 for the full control effect. Note: nearly all actives have a fitted effect of over 50% in size. Note: potency is the fitted concentration of half-maximal effect. The procedure, abridged: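 Luminescence from CellTiter-Glo (30 min, RT) measured viability in the same wells as the beta-lactamase reporter readout. Cells: GeneBLAzer RXR-alpha HEK 293T, 2% charcoal-stripped FBS. Compound exposure 16 hr, 37 C.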
Assay [4] can be described thus: qHTS assay to identify small molecule antagonists of the retinoid acid receptor (RAR) signaling pathway - cell viability counter screen (AID 1159551). Note: % is set by controls: 0 for no effect and ±100 for the full control effect; nearly all actives have a fitted effect of over 35% in size. The procedure, abridged:
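Seed C3RL4 cells; next day add compound, then retinol to 1 uM final; incubate 6 h at 37 C; add CellTiter-Glo; read luminescence after 30 min at RT.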

Assay [5] can be described thus: qHTS assay to identify small molecule antagonists of the retinoic acid receptor (RAR) signaling pathway (AID 1159552; note: % is set by controls: 0 for no effect and ±100 for the full control effect; nearly all actives have a fitted effect of over 50% in size). The procedure, abridged: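 Luminescence from a RARE luciferase reporter in C3RL4 cells served as read-out. Cells received compounds together with 1 uM final retinol and incubated 6 hr at 37 C before detection reagent was added for 30 min at room temperature.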

Assay [6] is described as follows: qHTS assay to identify small molecule antagonists of the estrogen related receptor (ERR) signaling pathway from Tox21 library - cell viability counter screen (AID 1224834). Note: % is set by controls: 0 for no effect and ±100 for the full control effect; nearly all actives have a fitted effect of over 30% in size. The procedure, abridged:
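CellTiter-Fluor fluorescence measured; ERR cells; 17.5 h compound incubation at 37 C; 30 min reagent step.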

In assay [7] the target is Luciferin 4-monooxygenase (Photinus pyralis) (UniProt P08659). Put plainly: qHTS assay to identify small molecule inhibitors of firefly luciferase (AID 1224835). Note: nearly all actives have a fitted effect of over 25% in size. Note: potency is the fitted concentration of half-maximal effect. The procedure, abridged:
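Quantitative HTS format; KM concentrations of both substrates. Purified P. pyralis FLuc activity quantified from luminescence images.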

The nature of assay [8]: qHTS assay to identify small molecule agonists of the constitutive androstane receptor (CAR) signaling pathway - cell viability counter screen (AID 1224836). Note: series mostly up to about 92 µM; % is set by controls: 0 for no effect and ±100 for the full control effect; nearly all actives have a fitted effect of over 45% in size. The procedure, abridged:
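Viability read-out: CellTiter-Fluor fluorescence after 23 h compound exposure at 37 C/5% CO2 in double-stable HepG2-CYP2B6-hCAR cells, with PK11195 present at 0.75 uM final; compounds tested in 15-point titration.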

A short description of assay [9]: qHTS assay to identify small molecule antagonists of the constitutive androstane receptor (CAR) signaling pathway - cell viability counter screen (AID 1224837). Note: series mostly up to about 92 µM; % is set by controls: 0 for no effect and ±100 for the full control effect; nearly all actives have a fitted effect of over 45% in size. The procedure, abridged:
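Using CellTiter-Fluor, viability is scored in HepG2 cells stably carrying hCAR and a 2.2kb CYP2B6 reporter after 23 hr compound exposure across 15 concentrations, with CITCO present at 50 nM.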

Assay [10] deals with Nuclear receptor subfamily 1 group I member 3 (Homo sapiens) (UniProt Q14994). Put plainly: qHTS assay to identify small molecule antagonists of the constitutive androstane receptor (CAR) signaling pathway (AID 1224838).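 Note: HepG2 cells stably expressing hCAR with CYP2B6 luciferase reporter stimulated by CITCO; nearly all actives have a fitted effect of over 40% in size.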 Note: potency is the fitted concentration of half-maximal effect. The procedure, abridged: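 Reporter luminescence was quantified after 24 h exposure of hCAR/CYP2B6-2.2kb double-stable HepG2 cells to compounds at 15 concentrations in the presence of 50 nM CITCO final.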

Assay [11] has the same target. Put plainly: qHTS assay to identify small molecule agonists of the constitutive androstane receptor (CAR) signaling pathway (AID 1224839). Note: nearly all actives have a fitted effect of over 15% in size. Note: potency is the fitted concentration of half-maximal effect. The procedure, abridged:
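Luminescence read-out (ONE-Glo, 30 min, room temperature) from double-stable HepG2-CYP2B6-hCAR cells exposed 24 h to 15-point compound series in presence of 0.75 uM PK11195 final.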

Assay [12] has as its target Retinoic acid receptor RXR-alpha (Homo sapiens) (UniProt P19793). Description: qHTS assay to identify small molecule agonists of the RXR signaling pathway (AID 1159527; calls by dose curve; note: % is set by controls: 0 for no effect and ±100 for the full control effect; nearly all actives have a fitted effect of over 35% in size). The procedure, abridged: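 Agonist mode; 9-cis retinoic acid positive control. HEK 293T UAS-bla reporter cells, 2% charcoal-stripped FBS, 16 hr compound exposure at 37 C/5% CO2. LiveBLAzer B/G FRET substrate 2 hr RT; ex 405, em 460/530 nm.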

The nature of assay [13]: qHTS assay to identify small molecule agonists of the retinoic acid receptor (RAR) signaling pathway (AID 1159553). Note: potency is the fitted concentration of half-maximal effect. The procedure, abridged:
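Activation of retinol signaling was monitored via a RARE luciferase reporter in C3RL4 cells. After 6 hr compound treatment at 37 C, detection reagent was added for 30 min at room temperature before luminescence reading.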

A short description of assay [14]: qHTS assay to identify small molecule antagonists of the estrogen related receptor (ERR) signaling pathway - cell viability counter screen (AID 1224818).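 Note: series mostly up to about 46 µM; viability measured after 17.5 h of compound exposure; % is set by controls: 0 for no effect and ±100 for the full control effect.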 The procedure, abridged: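 In the same ERR cell assay, compound-treated wells (17.5 h, 37 C) were multiplexed with a fluorogenic viability reagent, CellTiter-Fluor, read after 30 min to flag cytotoxic substances.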

Assay [15] in a line: qHTS assay to identify small molecule antagonists of the estrogen related receptor (ERR) signaling pathway (AID 1224819;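 note: luminescence from an ERR-driven luciferase reporter measured with One-Glo reagent; series mostly up to about 46 µM; % is set by controls: 0 for no effect and ±100 for the full control effect; nearly all actives have a fitted effect of over 50% in size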). The procedure, abridged: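 qHTS in ERR cells, 2,000/well, 1536 format. Cpd (DMSO) added after 6 h settle, 18 h 37 C. One-Glo luminescence, 30 min RT.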
The subject of assay [16] is estrogen-related receptor alpha (ERRalpha) with PGC-1alpha coactivator, human. Put plainly: qHTS assay to identify small molecule antagonists of the estrogen related receptor signaling pathway with the pleiotropic PPARgamma coactivator (PGC) (AID 1224821; calls by dose curve;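 note: series mostly up to about 46 µM; % is set by controls: 0 for no effect and ±100 for the full control effect; lower luminescence signal means antagonism of PGC/ERR signalling; nearly all actives have a fitted effect of over 50% in size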). The procedure, abridged:
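Quantitative HTS for antagonism: PGC/ERR cells received compounds after 6 h attachment and were incubated 18 h at 37 C, with luminescence (One-Glo) as the endpoint.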

Assay [17] is described as follows: qHTS assay to identify small molecule antagonists of the estrogen related receptor signaling pathway with the pleiotropic PPARgamma coactivator (PGC) cell viability counter screen (AID 1224822; note: series mostly up to about 46 µM; % is set by controls: 0 for no effect and ±100 for the full control effect). The procedure, abridged:
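Compounds in DMSO, with positive and negative controls, were applied to PGC/ERR cells (2,000/well) and left 17.5 h at 37 C before CellTiter-Fluor detection.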

Assay [18] can be described thus: qHTS assay to identify small molecule agonists of the estrogen related receptor signaling pathway with the pleiotropic PPARgamma coactivator (PGC) (AID 1224823). Note: % is set by controls: 0 for no effect and ±100 for the full control effect. The procedure, abridged:
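Cell-based luciferase assay in the NTP-supplied PGC/ERR line, 2,000 cells/well; 18 h compound exposure at 37 C, luminescence after One-Glo.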

Results filed as inconclusive are left out. Unmarked numbers belong to inactive results. Activity calls are given as the source filed them. Unless noted, calls come from the whole dose curve; as a rule, active = well fitted curve in the direction sought with a large enough effect in the repeat runs; inconclusive = weak or mixed curves; inactive = no such curve, though single readings can be large; an effect the other way counts as inactive or inconclusive.

Sequence of Nuclear receptor subfamily 1 group I member 3 (Homo sapiens) (Q14994 whole entry, looked up): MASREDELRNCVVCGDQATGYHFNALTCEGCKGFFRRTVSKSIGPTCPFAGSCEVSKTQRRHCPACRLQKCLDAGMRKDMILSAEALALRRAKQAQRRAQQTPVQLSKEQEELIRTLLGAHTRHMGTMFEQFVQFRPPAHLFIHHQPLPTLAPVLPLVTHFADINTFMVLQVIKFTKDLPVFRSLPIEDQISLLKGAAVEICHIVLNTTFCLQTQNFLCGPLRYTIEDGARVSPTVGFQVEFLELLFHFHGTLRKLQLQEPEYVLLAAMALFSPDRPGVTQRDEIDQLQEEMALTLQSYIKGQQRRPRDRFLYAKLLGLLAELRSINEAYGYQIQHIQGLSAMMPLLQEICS
Sequence of Luciferin 4-monooxygenase (Photinus pyralis) (P08659 whole entry, looked up): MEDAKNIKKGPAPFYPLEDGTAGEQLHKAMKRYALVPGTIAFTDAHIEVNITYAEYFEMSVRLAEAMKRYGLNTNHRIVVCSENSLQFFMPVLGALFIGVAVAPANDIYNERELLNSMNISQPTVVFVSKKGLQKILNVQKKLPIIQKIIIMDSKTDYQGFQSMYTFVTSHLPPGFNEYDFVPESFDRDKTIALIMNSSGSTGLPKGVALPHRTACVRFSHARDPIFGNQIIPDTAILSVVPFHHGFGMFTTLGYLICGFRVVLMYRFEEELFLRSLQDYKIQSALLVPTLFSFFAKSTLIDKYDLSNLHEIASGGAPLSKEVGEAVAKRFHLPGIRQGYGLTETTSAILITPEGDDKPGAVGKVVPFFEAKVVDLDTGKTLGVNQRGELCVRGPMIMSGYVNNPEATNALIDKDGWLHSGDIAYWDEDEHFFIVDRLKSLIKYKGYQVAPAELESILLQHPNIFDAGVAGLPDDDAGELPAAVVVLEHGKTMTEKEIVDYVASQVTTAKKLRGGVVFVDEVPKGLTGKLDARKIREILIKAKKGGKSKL
Sequence of Retinoic acid receptor RXR-alpha (Homo sapiens) (P19793 whole entry, looked up): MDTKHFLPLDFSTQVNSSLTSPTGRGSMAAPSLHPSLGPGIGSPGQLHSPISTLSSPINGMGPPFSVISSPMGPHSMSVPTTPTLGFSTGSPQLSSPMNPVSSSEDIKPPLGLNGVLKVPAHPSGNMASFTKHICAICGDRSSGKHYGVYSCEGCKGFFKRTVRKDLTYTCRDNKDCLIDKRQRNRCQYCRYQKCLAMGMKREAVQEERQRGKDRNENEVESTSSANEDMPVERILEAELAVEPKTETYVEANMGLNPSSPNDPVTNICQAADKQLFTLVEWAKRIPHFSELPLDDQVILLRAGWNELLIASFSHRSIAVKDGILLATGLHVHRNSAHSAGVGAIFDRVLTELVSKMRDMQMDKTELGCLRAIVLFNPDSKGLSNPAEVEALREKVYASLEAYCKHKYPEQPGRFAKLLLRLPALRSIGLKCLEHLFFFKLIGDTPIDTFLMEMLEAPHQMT

For the compound `CC1(C)[C@H]2CC[C@]1(C)C(=O)C2`, the Potency entry in [1], in assay [3], in assay [4], in assay [5], in [6] and in [7] was “inactive” throughout. Besides, the Potency entry in [8], in assay [9], in [10] and in assay [11] was “inactive” throughout. For the same compound, the Potency in assay [2] was 19.5 µM (active).

Take `CCCCNc1ccc(NCCCC)c2c1C(=O)c1ccccc1C2=O`: the viability change, negative = cytotoxic in assay [1] was -8.5% [at 15.8 µM]; in assay [6] it was -12.4% [at 19 µM]; in [8], -17.5% [at 19 µM]. Also, the activation in assay [12] was 10.8% [at 15.8 µM]. Besides, the figures for the activity change, negative = cytotoxicity in assay [3], in assay [4] and in [9] were 10.1% [at 15.8 µM], 0.361% [at 19 µM] and 5.61% [at 19 µM], respectively. In assay [5], the activity, negative = inhibition was -19% [at 19 µM].

On to `S=C1NC=NC2N=CNC12` (stereo not drawn), for which the Potency entry in assay [1], in [2], in [13], in assay [7], in [8] and in assay [11] was “inactive” throughout. Further, the Potency in assay [3] is 6.92 µM (active); in [10] it was 6.11 µM (active).

Turning to `SC1CCCCC1`, the Potency result in [1], in [2], in assay [3], in assay [4], in assay [6] and in assay [7] was “inactive” in each case. Besides, the Potency entry in assay [8], in [9], in [10] and in assay [11] was “inactive” in each case.

As for `CCCOC(=O)c1ccc(O)cc1`, the Potency result in assay [1], in [2], in assay [5], in assay [14], in [15] and in assay [16] was “inactive” in each case. Also, the Potency entry in [17], in [18], in assay [8], in [9] and in [10] was “inactive” throughout. Moreover, the results for the Potency in [13], in [7] and in assay [11] were 54.5 µM (active), 89.4 µM (active) and 54.5 µM (active), respectively.

Regarding `CCc1cccc(C)c1N(C(=O)CS(=O)(=O)O)C(C)COC` (stereo not drawn), the Potency entry in [1], in assay [12], in [3], in assay [4], in assay [5] and in assay [6] was “inactive” each time. The Potency result in assay [7], in assay [8], in [9], in assay [10] and in assay [11] was “inactive” each time.

As to `NCc1ccco1`, the Potency entry in assay [1], in [12], in [3], in [4], in assay [6] and in assay [7] was “inactive” throughout. The Potency result in assay [8], in assay [9], in assay [10] and in assay [11] was “inactive” in each case.

Turning to `Cc1ccc(C2OC[C@@H]3OC(c4ccc(C)cc4)O[C@H]([C@H](O)CO)[C@@H]3O2)cc1` (stereo partly drawn), the Potency result in [1], in assay [2], in [3], in assay [4], in [5] and in assay [6] was “inactive” each time. In addition, the Potency result in assay [7], in [8] and in assay [9] was “inactive” each time.

Turning to `c1ccc2cc3c4ccccc4c4ccccc4c3cc2c1`, the Potency result in assay [1], in [12], in [3], in assay [4], in assay [5] and in assay [13] was “inactive” throughout. The Potency result in [6] and in assay [11] was “inactive” throughout.

With `N#CCCOCCC#N`, the Potency result in assay [1], in assay [12], in assay [3], in [4], in assay [5] and in [6] was “inactive” throughout. Besides, the Potency entry in assay [7], in assay [8] and in assay [9] was “inactive” each time.
